Results taken from the supplement of paper PMC6992640.
Structures can show the parent of a compound that is named as a salt. ± gives the standard deviation of the averaged measurements.

Columns and labels:
Experiment in all cases: cell viability (% of vehicle); higher = less cytotoxic
Settings in all cases: 10 µM; 72 h
HCI01 = test system: HCI01 (cells of a triple-negative basal-like breast cancer xenograft)
HCI03 = test system: HCI03 (cells of an ER-positive luminal breast cancer xenograft)
HCI09 = test system: HCI09 (cells of a triple-negative luminal androgen receptor type breast cancer xenograft)
HCI13 = test system: HCI13 (cells of an ER-positive luminal breast cancer xenograft)
HCI16 = test system: HCI16 (cells of a triple-negative basal-like breast cancer xenograft)
UCD52 = test system: UCD52 (cells of a triple-negative basal-like breast cancer xenograft)
WHIM2 = test system: WHIM2 (cells of a triple-negative basal-like breast cancer xenograft)
WHIM30 = test system: WHIM30 (cells of a triple-negative basal-like breast cancer xenograft)
HCI11 = test system: HCI11 (cells of an ER-positive luminal breast cancer xenograft)
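Further: PDX cells carrying CMV promoter-driven luciferase, viability read as total photon flux per second by IVIS imaging following D-luciferin, vehicle control 0.1% DMSO.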

SMILES | cell viability (HCI01) | cell viability (HCI03) | cell viability (HCI09) | cell viability (HCI13) | cell viability (HCI16) | cell viability (UCD52) | cell viability (WHIM2) | cell viability (WHIM30) | cell viability (HCI11)
CCCC(NC(=O)C1C2CCCC2CN1C(=O)C(NC(=O)C(NC(=O)c1cnccn1)C1CCCCC1)C(C)(C)C)C(=O)C(=O)NC1CC1 (stereo not drawn) [Telaprevir (VX-950)] | 154 ± 43 | 102 | 80.2 ± 12 | 96.4 ± 12 | 144 | 123 ± 6.4 | 96.2 ± 12 | 165 ± 15 | 
CC(=O)OCC(=O)C1(O)C(C)CC2C3CCC4=CC(=O)C=CC4(C)C3(F)C(O)CC21C (stereo not drawn) [Dexamethasone acetate] | 114 ± 33 | 160 | 131 ± 45 |  |  | 149 ± 10 | 119 ± 43 | 149 ± 22 | 138
CC(C)n1c(C=CC(O)CC(O)CC(=O)[O-])c(-c2ccc(F)cc2)c2ccccc21.[Na+] (stereo not drawn) [Fluvastatin Sodium] | 91.3 ± 15 | 135 | 61.2 ± 11 |  | 135 | 54.9 ± 4.7 | 59.6 ± 0.62 | 113 ± 11 | 
CCCCC(=O)OC1(C(=O)CO)C(C)CC2C3CCC4=CC(=O)C=CC4(C)C3(F)C(O)CC21C (stereo not drawn) [Betamethasone Valerate] | 120 ± 12 | 169 | 148 ± 34 |  |  | 161 ± 9.9 | 88.9 ± 29 | 194 ± 17 | 124
CCCc1nc2c(C)cc(-c3nc4ccccc4n3C)cc2n1Cc1ccc(-c2ccccc2C(=O)O)cc1 [Telmisattan] | 107 ± 23 | 111 | 113 ± 59 |  | 116 | 122.3 ± 0.62 | 85 ± 18 | 146 ± 1.6 | 101
CC1CC2C3CC(F)C4=CC(=O)C=CC4(C)C3(F)C(O)CC2(C)C1(O)C(=O)CO (stereo not drawn) [Flumethasone] | 144 ± 49 | 180 | 140 ± 56 |  |  | 166 ± 22 | 93.2 ± 12 | 163 ± 5.2 | 145
O=c1c(O)c(-c2ccc(O)c(O)c2)oc2cc(O)cc(O)c12 [Quercetin] | 124 ± 46 | 123 | 141 ± 4.7 |  | 151 | 102 ± 1.3 | 107.1 ± 0.64 | 128 ± 17 | 99.2
CC(=O)OCC(=O)[C@@]12N=C(C)O[C@@H]1C[C@H]1[C@@H]3CCC4=CC(=O)C=C[C@]4(C)[C@H]3[C@@H](O)C[C@@]12C [Deflazacort] | 107 ± 38 | 141 | 137 ± 32 |  |  |  | 119 ± 14 | 145 ± 3.2 | 133
CC12C=CC(=O)C=C1CCC1C2C(O)CC2(C)C1CCC2(O)C(=O)CO (stereo not drawn) [Prednisolone] | 135 ± 39 | 175 | 166 ± 82 |  |  | 173 ± 4.8 | 114 ± 2.7 |  | 132
O=C(O)CC(O)CC(O)C=Cc1c(C2CC2)nc2ccccc2c1-c1ccc(F)cc1 (stereo not drawn) [Pitavastatin] | 119 ± 18 | 125 | 102 ± 19 |  | 171 | 74.9 ± 9.2 | 93.6 ± 47 | 92.2 ± 11 | 
CC1(C)O[C@@H]2C[C@H]3[C@@H]4CCC5=CC(=O)C=C[C@]5(C)[C@@]4(F)[C@@H](O)C[C@]3(C)[C@]2(C(=O)CO)O1 [Triamcinolone Acetonide] | 147.2 ± 1.3 | 171 | 183 ± 20 |  |  | 198 ± 18 | 89.1 ± 12 |  | 111
CC(C)[N+]1(C)C2CCC1CC(OC(=O)C(CO)c1ccccc1)C2.[Br-] (stereo not drawn) [Ipratropium Bromide] | 138 ± 45 | 151 | 158 ± 79 |  |  | 148 ± 5.2 | 103 ± 15 | 180 ± 23 | 108
CCc1c2c(nc3ccc(OC(=O)N4CCC(N5CCCCC5)CC4)cc13)-c1cc3c(c(=O)n1C2)COC(=O)[C@]3(O)CC [Irinotecan HCl Trihydrate] | 70.8 ± 22 | 165 | 120 ± 25 | 114 ± 15 | 105 | 104 ± 17 | 68 ± 3.8 | 107 ± 19 | 
NCCC(O)(P(=O)(O)O)P(=O)(O)O [Pamidronate] | 167 ± 8.5 | 112 | 56 ± 19 |  |  | 137 ± 19 |  | 143.9 ± 0.96 | 144
CCOC(=O)OC1(C(=O)OCCl)CCC2C3CCC4=CC(=O)C=CC4(C)C3C(O)CC21C (stereo not drawn) [Loteprednol etabonate] | 90.8 ± 59 | 196 | 150 ± 70 |  |  | 158 ± 33 | 105 ± 11 | 198 ± 12 | 123
CC1(C)O[C@@H]2C[C@H]3[C@@H]4CCC5=CC(=O)CC[C@]5(C)[C@@]4(F)[C@@H](O)C[C@]3(C)[C@]2(C(=O)CCl)O1 [Halcinonide] | 123 ± 21 | 144 | 146 ± 72 |  |  | 168 ± 24 | 105 ± 1.8 | 177 ± 4.2 | 133
CCc1c2c(nc3ccc(OC(=O)N4CCC(N5CCCCC5)CC4)cc13)-c1cc3c(c(=O)n1C2)COC(=O)C3(O)CC (stereo not drawn) [Irinotecan] | 110 ± 6 | 133 | 174 ± 80 | 121 ± 2.2 | 140 | 107 ± 6.1 | 67.4 ± 6.7 | 113 ± 8.8 | 
Nc1ccccc1NC(=O)c1ccc(CNc2nccc(-c3cccnc3)n2)cc1 [Mocetinostat (MGCD0103, MG0103)] |  | 87 | 78.4 ± 73 | 150 ± 160 |  |  | 109 ± 13 |  | 5.73
O=c1oc2cc(O)ccc2s1 [Tioxolone] | 115.5 ± 0.72 |  | 87.9 ± 13 | 85.9 ± 17 | 172 | 109.1 ± 0.84 | 129 ± 28 | 145 ± 30 | 96.8
O=C(O)C1=CC(=NNc2ccc(S(=O)(=O)Nc3ccccn3)cc2)C=CC1=O [Sulfasalazine] |  | 124 | 119 ± 9.1 | 161 ± 27 | 180 | 100 ± 5 | 105 ± 8.7 | 181 ± 26 | 137
Nc1nc(NC2CC2)c2ncn(C3C=CC(CO)C3)c2n1.O=S(=O)(O)O (stereo not drawn) [Abacavir sulfate] | 161 ± 13 |  |  | 134 ± 16 | 157 | 196 ± 5.3 | 128 ± 5.2 |  | 139
O=C(C=Cc1cccc(S(=O)(=O)Nc2ccccc2)c1)NO [Belinostat (PXD101)] |  | 104 | 39.6 ± 33 | 55.1 ± 25 |  |  | 43.7 ± 1.1 |  | 6.42

SMILES | cell viability (HCI01) | cell viability (HCI03) | cell viability (HCI09) | cell viability (HCI13) | cell viability (HCI16) | cell viability (UCD52) | cell viability (WHIM2) | cell viability (WHIM30) | cell viability (HCI11)
CCN(CC)CCNC(=O)c1ccc(N)cc1.Cl [Procainamide HCl] | 110 ± 3.9 |  | 108 ± 4.1 | 98 ± 2.4 | 116 | 100 ± 7.8 | 110 ± 10 | 197 ± 10 | 95.8
Nc1nc(NC2CC2)c2ncn(C3C=CC(CO)C3)c2n1 (stereo not drawn) [Abacavir] | 173 ± 35 |  |  | 193 ± 30 | 121 |  | 179 ± 28 |  | 118
CCN(CC)CCOc1ccc(C(=C(Cl)c2ccccc2)c2ccccc2)cc1.O=C(O)CC(O)(CC(=O)O)C(=O)O [Clomiphene citrate] |  | 51.5 | 34.9 ± 3.9 | 39.3 ± 1.4 | 134 | 62.5 ± 0.63 | 35.1 ± 12 | 146 ± 15 | 95.8
CO[C@H]1C[C@@H]2CC[C@@H](C)[C@@](O)(O2)C(=O)C(=O)N2CCCC[C@H]2C(=O)O[C@H]([C@@H](C)C[C@@H]2CC[C@@H](OCCO)[C@H](OC)C2)CC(=O)[C@H](C)/C=C(\C)[C@@H](O)[C@@H](OC)C(=O)[C@H](C)C[C@H](C)/C=C/C=C/C=C/1C [Everolimus (RAD001)] |  | 69.8 | 27.5 ± 4 | 54.91 ± 0.39 | 179 | 55.2 ± 9.9 | 41.9 ± 4.8 | 160 ± 35 | 102
N#CCC(C1CCCC1)n1cc(-c2ncnc3[nH]ccc23)cn1 (stereo not drawn) |  | 185 | 106 ± 19 | 76.1 ± 14 | 106 | 117.7 ± 0.47 | 134 ± 12 | 187.4 ± 1.7 | 129
O=C(C=CC=Cc1ccc2c(c1)OCO2)N1CCCCC1 [Piperine] | 158 ± 4 |  |  |  | 131 |  | 117 ± 0.57 | 111.83 ± 0.044 | 134
Cc1cnc(Nc2ccc(OCCN3CCCC3)cc2)nc1Nc1cccc(S(=O)(=O)NC(C)(C)C)c1 |  | 173 | 133 ± 44 | 61.6 ± 12 | 161 | 196 ± 55 | 43.8 ± 0.93 |  | 138
CCn1cc(C(=O)O)c(=O)c2cnc(N3CCCC3)nc21 [Piromidic Acid] | 151 ± 52 |  | 132 ± 5 | 171 ± 27 | 125 | 145 ± 4.4 |  |  | 110
CN1CCN(c2ccc3c(c2)NC(=C2C(=O)N=c4cccc(F)c4=C2N)N3)CC1 [Dovitinib (TKI-258, CHIR-258)] | 92.5 ± 18 |  | 49.8 ± 24 |  |  | 125 ± 32 | 69.8 ± 20 | 104 ± 1.8 | 79
CC(C)Cc1ccc(C(C)C(=O)O)cc1.NCCCCC(N)C(=O)O (stereo not drawn) [Ibuprofen Lysine] |  | 130 | 106 ± 12 | 131 ± 6.2 | 162 | 132 ± 29 | 84.8 ± 3.6 | 170 ± 23 | 138
C#Cc1cccc(Nc2ncnc3cc(OC)c(OCCCCCCC(=O)NO)cc23)c1 |  | 105 | 22.1 ± 10 | 77.52 ± 0.49 |  |  | 44.4 ± 5 |  | 4.55
O=c1c(-c2ccc(O)cc2)coc2cc(O)ccc12 [Daidzein] | 146 ± 37 | 155 |  |  | 180 | 149 ± 13 | 119 ± 7.2 |  | 114
CC1(C)CCC(CN2CCN(c3ccc(C(=O)NS(=O)(=O)c4ccc(NCC5CCOCC5)c([N+](=O)[O-])c4)c(Oc4cnc5[nH]ccc5c4)c3)CC2)=C(c2ccc(Cl)cc2)C1 | 83.9 ± 55 |  | 61.5 ± 30 | 129 ± 10 | 80 | 101 ± 14 | 151 ± 32 | 99.4 ± 53 | 68.4
Cc1[nH]c2ccccc2c1CCNCc1ccc(C=CC(=O)NO)cc1 [Panobinostat (LBH589)] |  | 130 | 68.3 ± 34 | 45 ± 8.7 |  |  | 36.5 ± 3 |  | 
COc1ccc(-c2cc(=O)c3c(O)cc(O)cc3o2)cc1O [Diosmetin] | 169 ± 46 |  | 170 ± 120 |  | 181 |  |  |  | 
C[C@@H]1C\C=C/C=C\C=C/C=C\[C@H](O[C@@H]2O[C@H](C)[C@@H](O)[C@H](N)[C@@H]2O)C[C@@H]2O[C@](O)(C[C@@H](O)C[C@H]3O[C@@H]3/C=C\C(=O)O1)C[C@H](O)[C@H]2C(=O)O [Natamycin] |  | 137 | 121 ± 19 | 144.5 ± 1.4 |  | 156 ± 48 | 103 ± 9.2 | 199 ± 34 | 146
CNCCc1ccccn1.Cl.Cl [Betahistine 2HCl] |  | 134 | 103 ± 23 | 89.7 ± 17 |  | 133 ± 48 | 93.5 ± 30 | 186 ± 14 | 140
COC1=CC(=O)C[C@@H](C)[C@]12Oc1c(Cl)c(OC)cc(OC)c1C2=O [Griseofulvin] | 127 ± 7.9 |  | 141 ± 30 | 128 ± 5.8 | 128 | 136 ± 24 | 121 ± 36 | 190 ± 15 | 98.7
OCC1OC(O)C(O)C(O)C1O [Dextrose (D-glucose)] | 123.4 ± 0.67 |  | 106 ± 1.3 | 124 ± 6.9 | 110 | 88.77 ± 0.6 | 105 ± 3.9 | 153 ± 12 | 125
CC(=O)c1c(C)c2cnc(Nc3ccc(N4CCNCC4)cn3)nc2n(C2CCCC2)c1=O.O=S(=O)(O)CCO | 154 ± 77 |  | 78 ± 29 | 179 ± 75 | 180 | 105 ± 7.7 | 103 ± 13 | 145 ± 2.8 | 154
OCC1OC(Oc2cc(O)cc(C=Cc3ccc(O)cc3)c2)C(O)C(O)C1O (stereo not drawn) [Polydatin] | 155 ± 18 |  | 113 ± 15 | 99.9 ± 1.1 | 195 |  | 109 ± 35 |  | 142
COc1ccccc1Oc1c(NS(=O)(=O)c2ccc(C(C)(C)C)cc2)nc(-c2ncccn2)nc1OCCO.O [Bosentan Hydrate] |  | 124 | 87.8 ± 26 | 172 ± 36 |  | 125 ± 8.9 | 87.1 ± 8.3 | 184 ± 2.7 | 101
